# Results from the OligoGym collection.
# Target: ELF2
# Assay: pooled miR-30 sensor sort-seq; sequence = guide strand
# Details: shRNA
# Note: reference of the scale not given here.
row,Sequence,sensor-assay potency score (higher = more potent)
1,TATGTTTTTCGGCATATCCTTG,-0.943
2,TATCCTTGAACTGATATACAAG,-1.19
3,TTTGTCATCATCTATGACCACT,-0.807
4,TAGTAGTATCTCAAAGCTCGTC,-0.0908
5,TATGACTGCACTGATAACTCGA,0.372
6,TGATTTTCTACTCCATTGCTGG,-0.423
7,TTTCACTTTTGTCATCATCTAT,-0.516
8,TGATATTCACAACTCTAGCTAC,-0.607
9,TTCTTCTGCCACATCTTGCATC,-0.811
10,ATCATCATAAACCAGAACCTGG,-0.854

# Target: EMD
# Assay: as above
# Details: shRNA
row,Sequence,sensor-assay potency score (higher = more potent)
1,AAGATCGTCATCATGCACCTGG,0.638
2,TAATAGGACAGGTCCAGGGAGC,-1.25
3,TAGTGCGTGATGCTCTGGTAGG,-0.899
4,TAAAGCGTCCTCTTTCTTGGGA,0.267
5,TCGTACTCGAAGATCTTCTTCT,0.284
6,TAGCTCTCTTCATAGTAGTCGT,-0.538
7,TTCTTCTCGTAAAGCCTACGAG,-0.852
8,TACTCGAAGATCTTCTTCTCGT,-0.0297
9,TCTGGTAGAGTAAAGCGTCCTC,0.201
10,TACATATCTGCATCCCCTCTAG,-0.434
11,ATCTTCTTCTCGTAAAGCCTAC,-1.02
12,AAAGCCTACGAGTTGATCCTAC,-0.00514
13,TTCCCTATCCTTGCACTCCTCT,-0.239
14,TAGTAGTCGTCATTGTAGCCCT,-0.272
15,TAGGATAATAGGACAGGTCCAG,-0.423
16,TGGTGAAGTAGCTCTCTTCATA,-1.46
17,TGCTCTGGTAGAGTAAAGCGTC,-0.878
18,AAGAAGACAAAAGATCGTCATC,-1.25
19,TACGAGTTGATCCTACTACAGG,-1.33
20,TCGAAGATCTTCTTCTCGTAAA,-1.01
